From PubChem BioAssay (NCI) come the findings set out here.

This is part of a sample that, as a whole, favours compounds with a hit. Of some 83,000 tested, about 20% had one in any assay.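 96-well plates, one dose, 48 hours. Percent growth reported; active if below 10.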 A number with no mark means an inactive call. The source made the active and inactive calls.

Among the test systems are NCI-H23 lung; NCI-H226 lung; NCI-H322M lung; HOP-62 NSCLC; NCI-H460 lung; HOP-92 NSCLC; NCI-H522 lung; A549/ATCC NSCLC; 786-0 renal; COLO 205 colon; DU-145 prostate; K-562 leukemia; MALME-3M melanoma; MDA-MB-231 breast; RXF 393 renal; SF-268 CNS; SF-295 CNS; SF-539 CNS; UACC-257 melanoma; M14 melanoma.
What all share (assay): NCI-60 one-dose screen, 48 h (100 = growth as untreated, 0 = no growth, -100 = all killed)
Common to all, as to settings: 10 µM unless noted

Regarding `CCCNNC(=O)c1ccc(-c2ccc(NC(=O)CCCCCCC(=O)N[C@H](C(=O)N3C[C@H](O)C[C@H]3C(=O)N[C@@H](C)c3ccc(-c4scnc4C)cc3)C(C)(C)C)cc2)cc1`, the growth in the assay on NCI-H23 lung was 37.3%; with NCI-H226 lung, 46.5%; in the assay with NCI-H322M lung it was 34.7%; in the assay on HOP-62 NSCLC, 27.8%; in the assay with NCI-H460 lung, 31.8%; with HOP-92 NSCLC, -26.7% (active). Also, the growth in the assay with NCI-H522 lung was 10%; in the assay with A549/ATCC NSCLC it was 72.4%; with 786-0 renal it was 36.9%; in the assay on COLO 205 colon, -31.1% (active); in the assay with DU-145 prostate it was 32.4%; in the assay on K-562 leukemia, 15.5%. For the same molecule, the growth in the assay on MALME-3M melanoma was 32%; in the assay on MDA-MB-231 breast, 24.1%; in the assay with RXF 393 renal, -33% (active); with SF-268 CNS, 46.3%; with SF-295 CNS it was 46.8%; in the assay with SF-539 CNS, 27.3%. Moreover, the growth in the assay on UACC-257 melanoma is 23.6%; in the assay on M14 melanoma it was 39.8%.

On to `CNC(=O)Nc1ccc(Nc2cc(-c3ccc(-n4cccn4)cc3)[nH]n2)c(C)c1`, for which the growth in the assay on NCI-H23 lung was 102%; in the assay on NCI-H226 lung, 104%; in the assay on NCI-H322M lung, 101%; with HOP-62 NSCLC it was 106%; in the assay with NCI-H460 lung, 97.3%; in the assay with HOP-92 NSCLC, 173%. The growth in the assay with NCI-H522 lung is 96.1%; in the assay on A549/ATCC NSCLC it was 102%; with 786-0 renal it was 111%; in the assay on COLO 205 colon it was 124%; in the assay with DU-145 prostate, 105%; in the assay with K-562 leukemia it was 95.5%. Besides, the growth with MALME-3M melanoma is 125%; in the assay with MDA-MB-231 breast, 123%; in the assay on RXF 393 renal it was 141%; in the assay with SF-268 CNS it was 103%; in the assay with SF-295 CNS it was 109%; in the assay on SF-539 CNS it was 98.7%. The growth in the assay with UACC-257 melanoma was 115%; with M14 melanoma, 126%.

For `OCC(Nc1ncnc2ccc(-c3cnc4cnccn34)cc12)c1ccccc1` (stereo not given), the growth with NCI-H23 lung was 57.8%; in the assay with NCI-H226 lung it was 67.5%; in the assay on NCI-H322M lung, 40%; with HOP-62 NSCLC it was 79.8%; with NCI-H460 lung, 89.4%; in the assay on HOP-92 NSCLC, 59.3%. Further, the growth was 43.5% in the assay with NCI-H522 lung; 74.2% in the assay on A549/ATCC NSCLC; 64.4% with 786-0 renal; 98.2% in the assay on COLO 205 colon; 47.4% with DU-145 prostate; 60.2% in the assay with K-562 leukemia. The growth was 81.5% with MALME-3M melanoma; 83.2% in the assay on MDA-MB-231 breast; 65.4% with RXF 393 renal; 75.9% with SF-268 CNS; 64.7% in the assay on SF-295 CNS; 79% in the assay with SF-539 CNS. The growth in the assay on UACC-257 melanoma was 80.7%; in the assay with M14 melanoma, 93.3%.

For `O=C1[C@@H]2Cc3c([nH]c4ccccc34)[C@@H](c3ccc(Cl)cc3)N2C(=O)CN1C1CCN(Cc2ccccc2)CC1`, the growth with NCI-H23 lung is 72.4%; in the assay on NCI-H226 lung, 72.5%; with NCI-H322M lung it was 87.2%; in the assay with HOP-62 NSCLC it was 61%; in the assay with NCI-H460 lung, 20%; in the assay on HOP-92 NSCLC, 11.3%. Also, the growth in the assay with NCI-H522 lung is 20.7%; in the assay with A549/ATCC NSCLC, 38.6%; with 786-0 renal, 67%; in the assay on COLO 205 colon, 46.4%; with DU-145 prostate, 57.5%; with K-562 leukemia, 3.54% (active). Besides, the growth is 79.6% in the assay on MALME-3M melanoma; 64.2% with MDA-MB-231 breast; 50.3% with RXF 393 renal; 48% with SF-268 CNS; 85.2% in the assay with SF-295 CNS; 72.7% in the assay with SF-539 CNS. Moreover, the figures for the growth in the assay with UACC-257 melanoma and with M14 melanoma were 75.8% and 7.82% (active), respectively.

With `COc1ccc2sc(NC(=O)CCCCCCNC(=O)C(O)(O)C(F)(F)F)nc2c1`, the growth was 1.72% (active) in the assay with NCI-H23 lung; 24.6% in the assay with NCI-H226 lung; 4.96% (active) with NCI-H322M lung; -3.09% (active) in the assay with HOP-62 NSCLC; 7.12% (active) in the assay with NCI-H460 lung; -12.7% (active) with HOP-92 NSCLC. Also, the growth is -42.7% (active) with NCI-H522 lung; 2.41% (active) in the assay with A549/ATCC NSCLC; 13.1% in the assay with 786-0 renal; -69.9% (active) with COLO 205 colon; 4.67% (active) with DU-145 prostate; 11.2% in the assay on K-562 leukemia. Further, the growth in the assay on MALME-3M melanoma was 20.7%; in the assay on MDA-MB-231 breast, 20%; in the assay on RXF 393 renal it was -47.6% (active); in the assay with SF-268 CNS, -0.601% (active); in the assay with SF-295 CNS it was -37.1% (active); with SF-539 CNS it was 6.85% (active). Moreover, the growth in the assay on UACC-257 melanoma is 12.5%; in the assay on M14 melanoma it was 13.4%.

Turning to `N#Cc1c(-c2cccs2)c(C#N)c(=O)n(Cc2nc3ccccc3[nH]2)c1N`, the growth with NCI-H23 lung was 90.7%; with NCI-H226 lung, 87%; in the assay with NCI-H322M lung, 98.5%; in the assay on HOP-62 NSCLC, 93.3%; with NCI-H460 lung it was 101%; in the assay on HOP-92 NSCLC it was 95.2%. Moreover, the growth with NCI-H522 lung was 95.1%; in the assay on A549/ATCC NSCLC, 103%; with 786-0 renal, 103%; with COLO 205 colon it was 111%; in the assay with DU-145 prostate, 111%; in the assay on K-562 leukemia, 101%. Also, the growth in the assay on MALME-3M melanoma was 107%; in the assay on MDA-MB-231 breast it was 82.4%; with RXF 393 renal, 94.4%; with SF-268 CNS it was 104%; with SF-295 CNS, 107%; in the assay on SF-539 CNS it was 97.7%. Moreover, the growth in the assay on UACC-257 melanoma is 110%; in the assay with M14 melanoma, 98.4%.

Turning to `CC(C)=CCC[C@](C)(O)[C@H]1CC[C@]2(C)[C@@H]1CC[C@@H]1[C@@]3(C)CC[C@H](N)C(C)(C)[C@@H]3CC[C@]12C`, the growth in the assay on NCI-H23 lung was 76.5%; with NCI-H226 lung, 93.1%; in the assay on NCI-H322M lung it was 111%; in the assay on HOP-62 NSCLC it was 97.9%; in the assay with NCI-H460 lung it was 27.4%; in the assay on HOP-92 NSCLC it was 76.3%. For the same molecule, the growth is 96.8% with NCI-H522 lung; 67.3% in the assay on A549/ATCC NSCLC; 61.9% in the assay with 786-0 renal; -31.4% (active) in the assay with COLO 205 colon; 72.2% in the assay with DU-145 prostate; -41.2% (active) in the assay on K-562 leukemia. The growth is 107% in the assay with MALME-3M melanoma; 85.4% with MDA-MB-231 breast; 53.2% in the assay on RXF 393 renal; 86% with SF-268 CNS; 93.2% in the assay with SF-295 CNS; 87.9% in the assay with SF-539 CNS. Moreover, the results for the growth in the assay on UACC-257 melanoma and in the assay on M14 melanoma were 94% and 92.9%, respectively.

As to `CN1CCN(c2ccc(Nc3nc(NCCNC(=O)c4ccccc4)c4sccc4n3)cc2)CC1`, the growth was 74.2% in the assay with NCI-H23 lung; 108% in the assay with NCI-H226 lung; 85.2% in the assay on NCI-H322M lung; 104% in the assay on HOP-62 NSCLC; 74% in the assay with NCI-H460 lung; 69.4% in the assay on HOP-92 NSCLC. Besides, the growth in the assay on NCI-H522 lung is 68.4%; in the assay on A549/ATCC NSCLC it was 67.4%; with 786-0 renal, 45.6%; in the assay with COLO 205 colon, 56.5%; with DU-145 prostate it was 79.4%; with K-562 leukemia, 8.82% (active). For the same molecule, the growth in the assay on MALME-3M melanoma was 30.6%; in the assay with MDA-MB-231 breast, 54.3%; in the assay on RXF 393 renal, 33.8%; in the assay on SF-268 CNS it was 64.6%; in the assay on SF-295 CNS it was 76.9%; in the assay on SF-539 CNS, -75.4% (active). Also, the growth was 33.3% in the assay with UACC-257 melanoma and 27.8% in the assay with M14 melanoma.
